Reference: PubChem BioAssay AID488969 (Vanderbilt High Throughput Screening Facility, 2010)
In all, about 110,000 compounds were measured (“z-score”: median about -0.1, highest 2% from about 2 on). This is one part of a sample in which the highest values are shown more often than they occur. Active and inactive are the calls of the source.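 How the source made its calls: active means z-score in the third read window above 3 or below -3; inactive means the rest.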

The compounds below were run against Metabotropic glutamate receptor 8 (Rattus norvegicus) (UniProt P70579) (assay: rat mGluR8 modulators via GIRK flux, primary screen, cell-based, thallium flux, HTS (AID 488969)). Settings: HEK293 rat mGluR8, GIRK (G protein-gated inwardly rectifying potassium channel) thallium flux, FluoZin2; at 10 µM; stronger effect = higher value; submaximal glutamate (EC20) added with thallium.
Chain of Metabotropic glutamate receptor 8 (Rattus norvegicus) (P70579 whole entry, looked up): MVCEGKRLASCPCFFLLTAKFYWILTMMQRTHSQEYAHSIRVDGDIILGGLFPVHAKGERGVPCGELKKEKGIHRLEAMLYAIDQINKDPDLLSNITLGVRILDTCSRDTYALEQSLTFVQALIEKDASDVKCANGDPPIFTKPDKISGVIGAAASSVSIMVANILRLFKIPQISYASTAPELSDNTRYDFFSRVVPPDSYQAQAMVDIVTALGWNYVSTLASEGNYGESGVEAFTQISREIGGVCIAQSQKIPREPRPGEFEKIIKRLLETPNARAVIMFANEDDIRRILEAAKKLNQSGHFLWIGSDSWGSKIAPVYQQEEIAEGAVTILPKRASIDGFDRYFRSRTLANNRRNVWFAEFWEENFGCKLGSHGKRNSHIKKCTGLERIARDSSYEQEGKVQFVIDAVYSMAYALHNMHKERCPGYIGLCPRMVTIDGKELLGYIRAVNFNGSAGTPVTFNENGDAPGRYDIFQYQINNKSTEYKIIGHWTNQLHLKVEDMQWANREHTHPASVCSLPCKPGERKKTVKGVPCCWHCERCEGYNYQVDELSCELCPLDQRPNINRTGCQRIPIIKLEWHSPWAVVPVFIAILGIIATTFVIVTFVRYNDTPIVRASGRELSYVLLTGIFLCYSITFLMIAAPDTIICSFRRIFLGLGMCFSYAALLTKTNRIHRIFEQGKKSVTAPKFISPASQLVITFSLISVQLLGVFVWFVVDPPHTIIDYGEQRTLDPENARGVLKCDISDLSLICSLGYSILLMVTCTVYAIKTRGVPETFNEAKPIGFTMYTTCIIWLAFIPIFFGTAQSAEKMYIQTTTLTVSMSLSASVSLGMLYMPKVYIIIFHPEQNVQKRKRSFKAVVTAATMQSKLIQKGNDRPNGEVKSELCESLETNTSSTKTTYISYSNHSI

Going from `CC(C)CNC(C(=O)Nc1ccc([N+](=O)[O-])cc1Br)c1ccccc1` (stereo unspecified) to `CCN(CC)S(=O)(=O)c1cccc(C(=O)N[C@H](C(=O)Nc2nc3ccccc3s2)C(C)C)c1`, the z-score rises from -0.337 to 0.326.

Going from `CCCN=CC1=C(O)CC(c2ccccc2)CC1=O` (stereo unspecified) to `CCC(C)N=CC1=C(O)CC(c2ccccc2)CC1=O` (stereo unspecified), the z-score rises from -0.493 to 2.05.

First: O=C1CC(c2ccccc2)CC(O)=C1C=NCc1ccccc1 (stereo unspecified)
Second: Cc1cc(C2=NNC(=NCc3ccccc3)SC2)c(C)n1-c1c(C)n(C)n(-c2ccccc2)c1=O
The z-score of the first is higher: -0.229 for the first, -0.278 for the second.

Going from `C=C(Br)Cn1c(CC(C)C)nc2ccccc21` to `Cc1ccc(/C=C(\C#N)c2nc3ccccc3[nH]2)s1`, the z-score rises from -0.262 to -0.0719.

First: COC(=O)c1sc(N)nc1C(C)(C)C
Second: CCOC(=O)Nc1nc(C)c(C(=O)N(C)C)s1
The z-score of the first is lower: -0.167 for the first, -0.0609 for the second.

Compared with `COc1cc2c(cc1Cl)/C(=C\CCN(C)C)c1ccccc1S2`, `CN(C)CC/C=C1/c2ccccc2Sc2c(O)cc(Cl)cc21` is higher in z-score: -0.852 for the first, 1.62 for the second.

First: O=C(CNc1ccccc1)N/N=C/c1ccc2c(c1)OCO2
Second: COC(=O)c1cccc(NC(=O)CCc2ccccc2)c1
The z-score of the first is lower: -0.247 for the first, -0.143 for the second.

Compared with `COc1ccc(NC(=O)Nc2nnc(-c3ccccc3SCc3ccccc3)s2)cc1`, `COc1ccc(S(=O)(=O)N(CCc2ccccc2)CC(=O)O)cc1` is higher in z-score: -0.158 for the first, 2.73 for the second.

Compared with `CC(=O)N1CCN=C1SCc1ccccc1`, `CC(=O)N1CCN=C1SCc1ccc(F)cc1` is higher in z-score: -0.898 for the first, 0.0688 for the second.

First: CC(=O)N1CCN=C1SCc1ccc(Br)cc1
Second: O=C(CCN1C(=O)COc2ccccc21)NCCN1CCc2ccccc2C1
The z-score of the first is higher: 2.58 for the first, -0.306 for the second.

First: COC(=O)c1ccc(NC(=O)C(=O)N2CCN(C(=S)NCCc3ccccc3)CC2)cc1
Second: COc1ccc(NC(=S)N2CCN(C/C=C/c3ccccc3)CC2)cc1
The z-score of the first is higher: -0.154 for the first, -0.821 for the second.

Going from `O=C(N/N=C\c1cn[nH]c1-c1ccccc1)c1cccnc1` to `O=C(Nc1ccc(F)cc1)c1ccc(-n2ccnc2)nc1`, the z-score falls from 0.0508 to -0.238.

Compared with `CCOC(=O)c1cncc(C(=O)O)c1`, `COC(=O)Oc1cncc(C(=O)O)c1` is lower in z-score: 1.8 for the first, -0.0704 for the second.

Going from `O=C(OCc1ccccc1)Oc1cncc(C(=O)O)c1` to `CC(C)(C)C(=O)NC(=S)NCc1ccccc1`, the z-score falls from 2.64 to -0.201.

Compared with `CCN(CC)S(=O)(=O)c1ccc(C(=O)NCc2ccc3c(c2)cc(C)n3C)cc1`, `CCNC(=O)CN(CCc1ccccc1)S(=O)(=O)c1ccc(OC)cc1` is higher in z-score: -0.388 for the first, -0.329 for the second.

First: CN(C)S(=O)(=O)c1cccc(C(=O)Nc2cc(Cl)cc(Cl)c2)c1
Second: CN(C)S(=O)(=O)c1cccc(NC(=S)N/N=C/C(c2ccccc2)c2ccccc2)c1
The z-score of the first is lower: -0.468 for the first, 0.384 for the second.

Compared with `FC(F)(F)c1cccc(NC(=S)Nc2ccc(Cl)cc2Cl)c1`, `Cc1cccc(NC(=O)Nc2ccc(C)c(C)c2)n1` is lower in z-score: 1.29 for the first, -0.316 for the second.

Going from `CN(C)S(=O)(=O)c1cccc(NC(=S)NN=C(Cc2ccccc2)Cc2ccccc2)c1` to `O=C(CCc1ccc(S(=O)(=O)NC2CCCCC2)cc1)N(Cc1ccccc1)Cc1ccccc1`, the z-score falls from 0.673 to -0.22.

Going from `COCC(C)n1c(C)cc(C(=O)COC(=O)c2oc3ccccc3c2C)c1C` (stereo unspecified) to `CCOC(=O)c1oc2ccccc2c1NC(=O)COc1ccc(F)cc1`, the z-score rises from -0.927 to -0.456.

Going from `Cc1ccccc1CSCC(=O)Nc1c(C)n(C)n(-c2ccccc2)c1=O` to `CCOC(=O)CSC1=Nc2ccccc2C2=NC(CC(=O)NCc3ccccc3)C(=O)N12` (stereo unspecified), the z-score rises from -0.0609 to 2.91.

Compared with `CC(C)(C)C(=O)NC(=S)N1CCCC1`, `Cc1nc(NC(=O)C2CC2)sc1C(=O)N(C)C` is lower in z-score: -0.128 for the first, -0.405 for the second.

Going from `COC(=O)c1ccc(C(=O)OC)c(NC(=O)COC(=O)C23CC4CC(CC(O)(C4)C2)C3)c1` to `CCOC(=O)CSC1=Nc2ccccc2C2=NC(CC(=O)NCc3ccc(OC)cc3)C(=O)N12` (stereo unspecified), the z-score rises from -1.04 to 0.556.

First: CCCCn1c(SCC(=O)Nc2cc(C)on2)nnc1-c1cccnc1
Second: Cc1cc(NC(=O)CSc2nnc(-c3cccnc3)n2C)no1
The z-score of the first is higher: 2.11 for the first, 0.0216 for the second.

First: Cc1cc(NC(=O)CSc2nnc(-c3cccnc3)n2N)no1
Second: Cc1nc2cc(-c3ccc(Cl)cc3)nn2c(C)c1CCC(=O)NCc1ccco1
The z-score of the first is lower: -0.404 for the first, -0.0434 for the second.

First: COc1ccc(S(=O)(=O)N(CCc2ccccc2)CC(=O)NC(C)C)cc1
Second: N=c1sccn1CC(=O)Nc1cccc2ccccc12
The z-score of the first is lower: -0.387 for the first, -0.00239 for the second.

Going from `COc1ccccc1NS(=O)(=O)c1ccc2oc(SC3CCOC3=O)nc2c1` (stereo unspecified) to `CCSc1nnc(-c2cc3c(s2)-c2ccccc2CC3)o1`, the z-score rises from -1.2 to 0.000914.

Compared with `CCOC(=O)CSC1=Nc2ccccc2C2=NC(CC(=O)NCc3cccs3)C(=O)N12` (stereo unspecified), `O=C(CN1C(=O)COc2ccccc21)NCCCN1CCc2ccccc2C1` is higher in z-score: 0.253 for the first, 0.383 for the second.

Going from `CN(C)CCCN1C(=O)CSC1c1ccccc1` (stereo unspecified) to `Cc1ccsc1/C=N/NC(=O)C1CC(=O)N(c2ccccc2)C1` (stereo unspecified), the z-score rises from -0.244 to 0.243.

First: O=C(C1CCCN1S(=O)(=O)c1cccc2cccnc12)N1CCN(c2ccccc2)CC1 (stereo unspecified)
Second: O=C(C1CCCN1S(=O)(=O)c1cccc2cccnc12)N1CCc2ccccc2C1 (stereo unspecified)
The z-score of the first is higher: -0.0642 for the first, -0.115 for the second.

Going from `O=C(C1CCN(S(=O)(=O)c2cccc3cccnc23)CC1)N1CCn2c1nc1ccccc12` to `O=C(C1CCCN(S(=O)(=O)c2cccc3cccnc23)C1)N1CCc2ccccc21` (stereo unspecified), the z-score falls from -0.522 to -1.2.

Going from `O=C(C1CCCN1S(=O)(=O)c1cccc2cccnc12)N1CCc2ccccc21` (stereo unspecified) to `Cc1ccc(N2CC(C(=O)N/N=C/c3cccc([N+](=O)[O-])c3)CC2=O)cc1` (stereo unspecified), the z-score falls from 2.97 to -0.282.

First: CSc1nnc(-c2cc3c(s2)-c2ccccc2CC3)o1
Second: CSc1ccc(/C=N/NC(=O)c2sccc2C)cc1
The z-score of the first is higher: 0.0264 for the first, -0.312 for the second.

Going from `O=C(COC(=O)CCCOc1ccc(Cl)cc1Cl)NCc1ccc(F)cc1` to `Cc1ccsc1/C=N/NC(=O)c1cccs1`, the z-score rises from -0.191 to 0.356.

For `COc1cc(Cl)cc2c1Sc1ccccc1/C2=C/CCN(C)C`, the z-score was 3.63 (active).
`CN(C)S(=O)(=O)c1cccc(NC(=S)Nc2cc(Cl)cc(Cl)c2)c1` was tested, and the z-score was 8 (active).
For `CN(C)S(=O)(=O)c1cccc(NC(=S)Nc2ccc(Cl)cc2Cl)c1`, the z-score was 7.58 (active).
With `CCCCN(CCCC)C(=S)NC(=O)C(C)(C)C` the z-score was 5.35 (active).
In the case of `O=C(C1CCCN1S(=O)(=O)c1cccc2cccnc12)N1CCn2c1nc1ccccc12` (stereo unspecified), the z-score is reported as 3.63 (active).
For `S=c1[nH]nc(-c2cc3c(s2)-c2ccccc2CC3)o1`, the z-score was 16.3 (active).
`COC(=O)Nc1nc(C)c(C(=O)N(C)C)s1` was tested, and the z-score was 4.58 (active).
With `O=C(CCN1C(=O)COc2ccccc21)NCCCN1CCc2ccccc2C1` the z-score was 7.6 (active).
`Cc1ccsc1/C=N/NC(=O)c1sccc1C` was tested, and the z-score was 5.91 (active).
In the case of `Cc1ccc(N2CC(C(=O)N/N=C/c3sccc3C)CC2=O)cc1` (stereo unspecified), the z-score is reported as 3.3 (active).
